Unmarked numbers belong to inactive results.
Compound: C#CCNC(=O)CCSSCCC(=O)NCCc1ccc(C=O)c(C=O)c1
Assay: lysine labeling ratio R10:1 (500 µM / 50 µM probe), SILAC-ABPP in living cells; higher = lower intrinsic lysine reactivity toward the probe, active = 2 or less
Details: HeLa; probe concentrations 500 vs 50 µM
Method in brief: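 SILAC light and heavy living HeLa cells in PBS at room temperature were labelled with 50 µM or 500 µM of an alkyne-tagged, disulfide-linked lysine probe, with forward and reverse label swaps. Mixed lysates were clicked to biotin-azide, trypsin-digested, captured on neutravidin, DTT-released, alkylated and analysed by LC-MS/MS on a TIMS-TOF Pro. R is the filtered median high-probe/low-probe MS1 peptide ratio per lysine, then the median across forward and reverse replicates. Ratios are capped at 20.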

Sequence of UniProt Q15149 (Q15149 whole entry): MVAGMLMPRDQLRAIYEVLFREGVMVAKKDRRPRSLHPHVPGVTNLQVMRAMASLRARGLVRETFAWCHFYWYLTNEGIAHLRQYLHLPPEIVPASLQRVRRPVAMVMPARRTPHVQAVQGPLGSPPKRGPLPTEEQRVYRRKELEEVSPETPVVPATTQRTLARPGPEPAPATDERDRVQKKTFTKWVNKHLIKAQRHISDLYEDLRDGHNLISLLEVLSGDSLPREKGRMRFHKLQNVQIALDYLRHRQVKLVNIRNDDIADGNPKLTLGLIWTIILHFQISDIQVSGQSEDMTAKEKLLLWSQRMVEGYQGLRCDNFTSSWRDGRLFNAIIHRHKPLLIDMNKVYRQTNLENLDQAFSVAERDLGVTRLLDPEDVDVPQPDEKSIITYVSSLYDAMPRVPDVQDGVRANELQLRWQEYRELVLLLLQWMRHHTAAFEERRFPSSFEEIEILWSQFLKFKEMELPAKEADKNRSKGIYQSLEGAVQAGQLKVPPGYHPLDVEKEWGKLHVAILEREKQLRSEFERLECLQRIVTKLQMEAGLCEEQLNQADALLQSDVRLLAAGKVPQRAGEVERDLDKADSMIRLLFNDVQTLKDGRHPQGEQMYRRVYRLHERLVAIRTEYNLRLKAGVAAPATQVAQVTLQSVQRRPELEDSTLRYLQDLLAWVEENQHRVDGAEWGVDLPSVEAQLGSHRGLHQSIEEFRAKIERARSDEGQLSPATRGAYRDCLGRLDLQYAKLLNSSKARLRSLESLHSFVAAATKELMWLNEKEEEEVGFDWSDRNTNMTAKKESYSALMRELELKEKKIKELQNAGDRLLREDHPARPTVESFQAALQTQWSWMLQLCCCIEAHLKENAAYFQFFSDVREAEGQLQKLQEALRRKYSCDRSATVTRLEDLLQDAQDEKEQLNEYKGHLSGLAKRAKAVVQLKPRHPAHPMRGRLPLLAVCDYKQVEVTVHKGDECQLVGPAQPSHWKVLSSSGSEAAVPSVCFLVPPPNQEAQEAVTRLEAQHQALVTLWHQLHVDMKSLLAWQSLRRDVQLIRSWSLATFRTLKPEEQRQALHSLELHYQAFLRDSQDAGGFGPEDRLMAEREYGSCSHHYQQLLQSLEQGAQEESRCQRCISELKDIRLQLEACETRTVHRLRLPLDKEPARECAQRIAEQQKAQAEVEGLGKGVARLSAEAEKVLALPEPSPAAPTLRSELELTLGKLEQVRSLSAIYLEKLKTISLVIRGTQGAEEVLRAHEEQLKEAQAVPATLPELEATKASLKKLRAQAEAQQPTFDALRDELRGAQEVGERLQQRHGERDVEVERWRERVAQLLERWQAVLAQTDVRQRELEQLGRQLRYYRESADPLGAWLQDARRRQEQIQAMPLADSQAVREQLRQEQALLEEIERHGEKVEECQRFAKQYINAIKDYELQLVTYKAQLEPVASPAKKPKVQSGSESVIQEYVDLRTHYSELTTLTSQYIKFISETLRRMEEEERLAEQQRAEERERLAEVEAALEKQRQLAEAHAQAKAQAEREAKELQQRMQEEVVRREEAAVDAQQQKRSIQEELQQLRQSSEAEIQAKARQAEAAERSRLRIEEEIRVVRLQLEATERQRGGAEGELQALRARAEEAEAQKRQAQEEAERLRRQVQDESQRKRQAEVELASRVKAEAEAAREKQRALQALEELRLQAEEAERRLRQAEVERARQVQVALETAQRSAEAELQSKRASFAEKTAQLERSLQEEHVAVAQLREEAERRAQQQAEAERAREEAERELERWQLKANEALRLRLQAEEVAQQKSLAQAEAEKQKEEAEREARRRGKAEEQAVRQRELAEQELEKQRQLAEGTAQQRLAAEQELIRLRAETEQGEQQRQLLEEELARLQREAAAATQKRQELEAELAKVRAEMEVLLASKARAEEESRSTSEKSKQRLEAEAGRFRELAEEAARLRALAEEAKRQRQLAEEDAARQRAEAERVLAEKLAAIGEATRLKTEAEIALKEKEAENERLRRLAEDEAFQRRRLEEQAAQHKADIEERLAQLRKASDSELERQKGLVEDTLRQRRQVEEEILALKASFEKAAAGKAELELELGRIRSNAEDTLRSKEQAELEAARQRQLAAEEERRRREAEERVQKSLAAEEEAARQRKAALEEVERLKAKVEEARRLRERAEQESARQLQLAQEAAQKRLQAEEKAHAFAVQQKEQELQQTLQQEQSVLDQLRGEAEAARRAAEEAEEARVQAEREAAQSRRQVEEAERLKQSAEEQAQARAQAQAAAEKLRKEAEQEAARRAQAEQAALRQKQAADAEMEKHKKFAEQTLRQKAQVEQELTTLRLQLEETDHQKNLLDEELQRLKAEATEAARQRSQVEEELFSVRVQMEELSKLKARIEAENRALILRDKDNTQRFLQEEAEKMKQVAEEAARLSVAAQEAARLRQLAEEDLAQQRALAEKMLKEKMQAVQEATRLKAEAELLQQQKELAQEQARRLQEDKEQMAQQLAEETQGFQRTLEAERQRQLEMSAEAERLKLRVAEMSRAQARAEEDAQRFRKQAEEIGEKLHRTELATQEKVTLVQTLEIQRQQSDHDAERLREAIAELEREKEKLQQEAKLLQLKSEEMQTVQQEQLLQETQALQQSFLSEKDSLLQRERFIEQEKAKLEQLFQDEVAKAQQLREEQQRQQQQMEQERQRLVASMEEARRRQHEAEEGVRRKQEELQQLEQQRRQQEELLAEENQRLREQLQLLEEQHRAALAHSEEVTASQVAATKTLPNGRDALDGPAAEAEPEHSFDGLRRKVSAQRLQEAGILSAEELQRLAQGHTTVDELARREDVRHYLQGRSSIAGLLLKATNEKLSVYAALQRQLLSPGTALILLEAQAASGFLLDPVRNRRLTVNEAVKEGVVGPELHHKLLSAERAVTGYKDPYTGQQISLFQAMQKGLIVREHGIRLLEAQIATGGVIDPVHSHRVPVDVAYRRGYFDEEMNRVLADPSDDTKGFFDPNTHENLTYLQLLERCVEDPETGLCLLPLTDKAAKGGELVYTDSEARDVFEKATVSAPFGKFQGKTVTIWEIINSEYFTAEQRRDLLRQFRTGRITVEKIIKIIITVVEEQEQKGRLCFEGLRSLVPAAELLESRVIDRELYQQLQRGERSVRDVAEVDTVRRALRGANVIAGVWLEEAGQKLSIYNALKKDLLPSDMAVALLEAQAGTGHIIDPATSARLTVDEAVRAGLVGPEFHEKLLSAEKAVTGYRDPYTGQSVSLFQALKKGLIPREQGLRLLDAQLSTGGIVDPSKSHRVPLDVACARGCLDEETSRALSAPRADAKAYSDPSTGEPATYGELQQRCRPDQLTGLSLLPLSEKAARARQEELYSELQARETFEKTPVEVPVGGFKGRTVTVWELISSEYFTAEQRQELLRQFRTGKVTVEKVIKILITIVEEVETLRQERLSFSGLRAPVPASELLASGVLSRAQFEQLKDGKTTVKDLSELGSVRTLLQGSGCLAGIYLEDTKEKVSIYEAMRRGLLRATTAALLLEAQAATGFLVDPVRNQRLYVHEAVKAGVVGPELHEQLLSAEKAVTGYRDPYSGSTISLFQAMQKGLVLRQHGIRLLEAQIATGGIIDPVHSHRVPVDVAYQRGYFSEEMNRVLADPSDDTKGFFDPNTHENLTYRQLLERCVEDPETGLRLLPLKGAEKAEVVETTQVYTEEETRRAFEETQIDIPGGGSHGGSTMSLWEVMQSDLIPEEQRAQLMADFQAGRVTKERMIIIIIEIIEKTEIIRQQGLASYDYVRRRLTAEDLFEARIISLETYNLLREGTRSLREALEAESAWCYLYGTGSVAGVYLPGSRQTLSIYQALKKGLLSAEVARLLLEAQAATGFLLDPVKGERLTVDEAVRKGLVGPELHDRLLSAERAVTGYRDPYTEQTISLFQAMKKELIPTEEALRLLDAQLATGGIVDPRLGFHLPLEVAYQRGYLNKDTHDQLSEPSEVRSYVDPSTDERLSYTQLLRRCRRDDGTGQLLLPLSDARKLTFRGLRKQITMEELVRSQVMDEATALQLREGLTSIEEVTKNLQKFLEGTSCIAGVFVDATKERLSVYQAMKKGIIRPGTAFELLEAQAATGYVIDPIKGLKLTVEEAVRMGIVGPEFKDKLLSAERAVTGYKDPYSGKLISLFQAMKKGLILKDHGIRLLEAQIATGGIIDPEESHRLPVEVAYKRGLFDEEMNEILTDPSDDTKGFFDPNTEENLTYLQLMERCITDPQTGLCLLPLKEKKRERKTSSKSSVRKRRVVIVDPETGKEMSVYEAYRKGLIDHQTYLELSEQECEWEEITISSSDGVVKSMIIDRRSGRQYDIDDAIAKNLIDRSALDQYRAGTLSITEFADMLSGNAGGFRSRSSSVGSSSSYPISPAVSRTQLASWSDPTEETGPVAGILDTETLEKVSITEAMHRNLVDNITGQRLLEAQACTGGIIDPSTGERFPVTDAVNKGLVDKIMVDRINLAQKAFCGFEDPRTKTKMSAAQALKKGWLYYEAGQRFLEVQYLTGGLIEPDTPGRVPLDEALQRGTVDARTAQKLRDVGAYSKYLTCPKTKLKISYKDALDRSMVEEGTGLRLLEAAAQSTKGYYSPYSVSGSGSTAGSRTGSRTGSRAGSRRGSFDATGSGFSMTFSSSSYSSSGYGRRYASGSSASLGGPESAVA
Sequence of UniProt P08727 (P08727 whole entry): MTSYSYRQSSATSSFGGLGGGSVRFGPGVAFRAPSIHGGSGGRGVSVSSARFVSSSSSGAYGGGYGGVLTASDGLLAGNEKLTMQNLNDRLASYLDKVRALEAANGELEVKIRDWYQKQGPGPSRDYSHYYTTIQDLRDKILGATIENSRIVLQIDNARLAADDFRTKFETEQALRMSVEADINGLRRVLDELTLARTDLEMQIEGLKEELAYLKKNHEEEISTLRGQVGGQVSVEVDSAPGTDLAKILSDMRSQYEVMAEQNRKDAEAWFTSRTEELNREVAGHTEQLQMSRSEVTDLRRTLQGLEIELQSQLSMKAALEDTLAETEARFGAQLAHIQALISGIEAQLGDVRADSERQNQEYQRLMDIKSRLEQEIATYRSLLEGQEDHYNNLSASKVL

Target | lysine labeling ratio R10:1
PNN (lysine site: K202) (UniProt Q9H307) | 3
SPTAN1 (lysine site: K1432) (UniProt Q13813) | 0.77 (active)
MSN (lysine site: K360) (UniProt P26038) | 2.83
CACYBP (lysine site: K212) (UniProt Q9HB71) | 1.91 (active)
UniProt P08727 (lysine site: K140) | 2.21
UniProt Q13620 (lysine site: K903) | 3.24
COPA (lysine site: K607) (UniProt P53621) | 1.94 (active)
UniProt Q8WXI7 (lysine site: K13676) | 3.84
VAPA (lysine site: K205) (UniProt Q9P0L0) | 7.76
FLNB (lysine site: K1241) (UniProt O75369) | 1.42 (active)
VIM (lysine site: K313) (UniProt P08670) | 10.6
UniProt Q13275 (lysine site: K62) | 3.35
UniProt P62826 (lysine site: K134) | 4.19
PDIA4 (lysine site: K637) (UniProt P13667) | 2.44
DCTN2 (lysine site: K175) (UniProt Q13561) | 2.59
DSG2 (lysine site: K141) (UniProt Q14126) | 4.68
TLN1 (lysine site: K147) (UniProt Q9Y490) | 1.5 (active)
UniProt Q15149 (lysine site: K3027) | 2.74
UniProt P61160 (lysine site: K368) | 3.41
ATP2A2 (lysine site: K757) (UniProt P16615) | 1.36 (active)

Target | lysine labeling ratio R10:1
HSPA8 (lysine site: K159) (UniProt P11142) | 5.07
UniProt Q15149 (lysine site: K2142) | 3.4
TFPI (lysine site: K64) (UniProt P10646) | 1.41 (active)
EZR (lysine site: K344) (UniProt P15311) | 7.1
CD109 (lysine site: K494) (UniProt Q6YHK3) | 8.05
FN1 (lysine site: K2354) (UniProt P02751) | 6.78
PRDX5 (lysine site: K146) (UniProt P30044) | 1.62 (active)
UniProt P05787 (lysine site: K207) | 3.47
KRT18 (lysine site: K187) (UniProt P05783) | 3.47
SPTBN1 (lysine site: K714) (UniProt Q01082) | 2.12
FLOT1 (lysine site: K246) (UniProt O75955) | 2.54
ASPH (lysine site: K552) (UniProt Q12797) | 4.2
UniProt Q9UHN6 (lysine site: K1278) | 1.31 (active)
IGF1R (lysine site: K221) (UniProt P08069) | 1.51 (active)
SLC9A6 (lysine site: K61) (UniProt Q92581) | 4.56
UniProt P04626 (lysine site: K200) | 6.23
EIF3H (lysine site: K274) (UniProt O15372) | 1.92 (active)
PSMA1 (lysine site: K115) (UniProt P25786) | 4.28
MYH9 (lysine site: K299) (UniProt P35579) | 2.23
EWSR1 (lysine site: K644) (UniProt Q01844) | 1.76 (active)
